Data as given in PubChem BioAssay (EPA / NIEHS).
Activity calls are given as the source filed them. Rule for the calls: active = hit-call score of the fitted dose curve at least 0.9, where 1 is the maximum; inactive = score below 0.9.

What was measured:
[1] = biological target: CCAAT/enhancer-binding protein beta (Homo sapiens) (UniProt P17676); assay: ATG_C_EBP_CIS: Attagene CIS-FACTORIAL HepG2 Assay for human CCAAT/Enhancer Binding Protein (C/EBP) beta (AID 2282927); settings: HepG2 Attagene cis-factorial transcription factor reporter; actives raise or lower the signal
CCAAT/enhancer-binding protein beta (Homo sapiens), sequence (P17676 whole entry, looked up): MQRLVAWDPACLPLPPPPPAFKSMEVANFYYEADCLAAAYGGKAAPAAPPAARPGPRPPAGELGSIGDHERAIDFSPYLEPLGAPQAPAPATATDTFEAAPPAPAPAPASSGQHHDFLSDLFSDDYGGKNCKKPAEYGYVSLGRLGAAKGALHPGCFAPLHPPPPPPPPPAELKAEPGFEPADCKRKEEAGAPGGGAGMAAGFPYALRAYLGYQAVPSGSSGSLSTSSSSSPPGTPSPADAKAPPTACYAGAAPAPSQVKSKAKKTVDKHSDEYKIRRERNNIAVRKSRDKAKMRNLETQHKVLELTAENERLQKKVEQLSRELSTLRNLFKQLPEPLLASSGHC
In short: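 HepG2, transient MRTU transfection, 24 h treatment. RT-PCR plus CE fluorescence; DMSO negative control, bidirectional fit.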

[2] = ATG_CMV_CIS: Attagene CIS-FACTORIAL HepG2 Assay for human CMV (Internal Marker) (AID 2282928); settings: HepG2 CMV promoter reporter, transcription factor profiling; actives raise or lower the signal;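 note: endpoint acts as a background internal control marker rather than a target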
In short: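 After transient transfection of HepG2 with reporter transcription units driven by cis-regulatory promoters, cells receive test chemical for 24 h. Labeled reporter amplicons, digested with HpaI, are sized and quantified by capillary electrophoresis against DMSO.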

[3] = ATG_AP_2_CIS: Attagene CIS-FACTORIAL HepG2 Assay for human Activator Protein 2 (AP-2) (AID 2282932); settings: HepG2 AP-2 cis-reporter, Attagene transcription factor profiling; actives raise or lower the signal
In short: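 Multiplexed mRNA reporter assay in HepG2: cis-regulated units report endogenous factor activity after 24 h treatment. Fluorescence from capillary electrophoresis of RT-PCR products gives the signal, with DMSO as baseline.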

[4] = ATG_BRE_CIS: Attagene CIS-FACTORIAL HepG2 Assay for human Bone Morphogenetic Protein (BMP) Response Element (BRE) (AID 2282933); settings: HepG2 BMP response element reporter, Attagene transcription factor profiling; actives raise or lower the signal
In short: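 A HepG2 multiplex reporter system measured inducible reporter mRNA 24 h post-dosing. Detection: RT-PCR, 6-FAM primer extension, HpaI digestion, capillary electrophoresis. Activity fitted bidirectionally relative to DMSO.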

[5] = biological target: Transcription factor E2F1 (Homo sapiens) (UniProt Q01094); assay: ATG_E2F_CIS: Attagene CIS-FACTORIAL HepG2 Assay for human E2F Transcription Factor 1 (AID 2282935); settings: HepG2 Attagene cis-reporter, E2F reporter RNA transcripts; actives raise or lower the signal
Transcription factor E2F1 (Homo sapiens), sequence (Q01094 whole entry, looked up): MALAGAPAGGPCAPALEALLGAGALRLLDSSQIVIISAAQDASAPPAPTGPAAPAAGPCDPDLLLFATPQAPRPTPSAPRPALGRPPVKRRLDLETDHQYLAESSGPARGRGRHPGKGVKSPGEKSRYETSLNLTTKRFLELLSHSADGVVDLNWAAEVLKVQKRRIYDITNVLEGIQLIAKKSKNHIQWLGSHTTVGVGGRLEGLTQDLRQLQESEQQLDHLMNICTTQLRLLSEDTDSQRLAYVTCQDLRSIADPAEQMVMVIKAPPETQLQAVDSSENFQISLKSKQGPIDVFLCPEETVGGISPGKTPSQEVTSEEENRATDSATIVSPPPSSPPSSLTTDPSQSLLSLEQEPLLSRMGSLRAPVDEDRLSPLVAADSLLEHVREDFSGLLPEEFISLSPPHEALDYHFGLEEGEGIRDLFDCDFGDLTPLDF
In short: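 Measures reporter transcript levels via RT-PCR with capillary electrophoresis detection in HepG2 cells harboring cis-regulated reporter units; 24 h post-dose; bidirectional curve fitting with DMSO as baseline.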

[6] = ATG_E_Box_CIS: Attagene CIS-FACTORIAL HepG2 Assay for human Enhancer Box (E-box) (AID 2282936); settings: HepG2 E-box cis-reporter transcription, actives raise or lower the signal
In short: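 First, HepG2 cells receive multiple cis-regulated reporter constructs by transient transfection. Next, chemicals are applied for 24 h. Finally, reporter mRNA is quantified via RT-PCR and capillary electrophoresis, with DMSO as baseline.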

[7] = ATG_M_61_CIS: Attagene CIS-FACTORIAL HepG2 Assay for M61 Transcription Factor (Internal Marker) (AID 2282937); settings: HepG2 Attagene CIS-FACTORIAL M61 internal marker reporter; actives raise or lower the signal
In short: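 Readout is reporter mRNA by RT-PCR, fluorescent primer extension and capillary electrophoresis, with gain or loss fitted relative to DMSO. Transfected HepG2 cells carrying endogenous-TF-driven cis reporters were exposed to chemicals for 24 hours.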

[8] = ATG_EGR_CIS: Attagene CIS-FACTORIAL HepG2 Assay for human Early Growth Response 1 (EGR1) (AID 2282938); settings: HepG2 Attagene CIS-FACTORIAL EGR reporter mRNA; actives raise or lower the signal
In short: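 After 24 h compound exposure, RNA from reporter-transfected HepG2 cells was reverse-transcribed, PCR-amplified, fluorescently labelled and resolved by capillary electrophoresis. EGR1 reporter transcript changes, up or down, were fitted against DMSO, reflecting endogenous transcription-factor activity.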

[9] = ATG_M_19_CIS: Attagene CIS-FACTORIAL HepG2 Assay for M19 Transcription Factor (Internal Marker) (AID 2282939); settings: HepG2 Attagene CIS-FACTORIAL M19 internal marker reporter; actives raise or lower the signal
In short: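 Chemical-treated HepG2 (24 h) with MRTU constructs; reporter transcripts detected by fluorescent RT-PCR fragment analysis on capillary electrophoresis. Internal background marker, DMSO as baseline.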

[10] = ATG_FoxO_CIS: Attagene CIS-FACTORIAL HepG2 Assay for human Forkhead box O (FoxO) (AID 2282943); settings: HepG2 Attagene cis-reporter, FoxO element, mRNA; actives raise or lower the signal
In short: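 Transfected HepG2 reporter cells exposed to test chemical for 24 h; reporter RNA measured by reverse transcription, PCR and fluorescent capillary electrophoresis; curves fitted for increases and decreases against DMSO.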

[11] = ATG_GATA_CIS: Attagene CIS-FACTORIAL HepG2 Assay for human GATA Binding Protein (AID 2282944); settings: HepG2 GATA cis-element reporter, Attagene multiplex mRNA; actives raise or lower the signal
In short: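 Transfected cis-reporter HepG2 cells were treated with chemicals for 24 hours. Total RNA was then converted to cDNA, amplified with reporter-specific primers and analysed by fluorescent capillary electrophoresis, using DMSO-treated wells as baseline.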

[12] = ATG_GLI_CIS: Attagene CIS-FACTORIAL HepG2 Assay for human Zinc Finger Protein GLI1 (AID 2282945); settings: HepG2, Attagene cis-factorial reporter mRNA, GLI element; actives raise or lower the signal
In short: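 Transiently transfected HepG2 cells report endogenous transcription factor activity via cis-element-driven reporter units. After 24 h compound exposure, reporter mRNA was measured by RT-PCR with capillary electrophoresis; bidirectional fitting against DMSO baseline.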

[13] = ATG_ISRE_CIS: Attagene CIS-FACTORIAL HepG2 Assay for human Interferon Regulatory Factor 1 (IRF1) binding to an Interferon-Stimulated Response Element (ISRE) (AID 2282948); settings: HepG2 ISRE cis-reporter (Attagene), mRNA transcription readout; actives raise or lower the signal
In short: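 Cell-based cis-reporter assay; HepG2; 24 h exposure; reporter mRNA by RT-PCR plus capillary electrophoresis fluorescence; activity in either direction scored relative to DMSO.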

[14] = ATG_M_32_CIS: Attagene CIS-FACTORIAL HepG2 Assay for M32 Transcription Factor (Internal Marker) (AID 2282949); settings: HepG2 Attagene cis-factorial M32 reporter, mRNA; actives raise or lower the signal;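 note: background control marker of the multiplexed CIS panel rather than a real target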
In short: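 Following 24 h chemical exposure of HepG2 cells transiently expressing cis-promoter reporter constructs, reporter transcript levels were determined by RT-PCR with fluorescent labelling and capillary electrophoresis, then fitted bidirectionally against DMSO.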

[15] = ATG_M_06_CIS: Attagene CIS-FACTORIAL HepG2 Assay for M06 Transcription Factor (Internal Marker) (AID 2282950); settings: HepG2 Attagene CIS-FACTORIAL M06 internal marker reporter; actives raise or lower the signal
In short: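 Cells (HepG2, transiently carrying cis-driven reporter units) receive chemical for 24 h before RNA isolation. Reporter cDNA is PCR-amplified, FAM-labelled by primer extension, HpaI-digested and sized on a capillary analyser.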

[16] = ATG_MRE_CIS: Attagene CIS-FACTORIAL HepG2 Assay for human Metal Responsive Element (MRE) (AID 2282954); settings: HepG2 MRE cis-reporter transcription, Attagene multiplex; actives raise or lower the signal
In short: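 Fluorescent reporter fragments separated by capillary electrophoresis give mRNA induction for the MRE unit after 24 h treatment of transfected HepG2 cells. Endogenous transcription-factor activity is read; DMSO serves as negative control and baseline.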

[17] = ATG_PXRE_CIS: Attagene CIS-FACTORIAL HepG2 Assay for human Pregnane X Receptor Element (PXRE) (AID 2282957); settings: HepG2 Attagene CIS-FACTORIAL PXRE reporter, mRNA; actives raise or lower the signal
In short: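 Cells: HepG2, transiently transfected reporter units under cis promoter control. Exposure: 24 h. Detection: reporter mRNA via RT-PCR/CE fluorescence; bidirectional fitting, DMSO-referenced.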

[18] = ATG_Sox_CIS: Attagene CIS-FACTORIAL HepG2 Assay for human SRY-box transcription factor (SOX) (AID 2282960); settings: HepG2 Attagene cis-factorial SOX reporter, mRNA; actives raise or lower the signal
In short: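 Reporter transcripts, measured by RT-PCR and capillary electrophoresis of labelled fragments, report endogenous SOX transcription factor activity. Transiently transfected human HepG2 cells receive chemical for 24 h; changes in either direction are fitted relative to DMSO.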

[19] = biological target: Transcription factor Sp1 (Homo sapiens) (UniProt P08047); assay: ATG_Sp1_CIS: Attagene CIS-FACTORIAL HepG2 Assay for human Specificity Protein 1 (Sp1) (AID 2282961); settings: HepG2 Sp1 cis-reporter transcription, actives raise or lower the signal
Transcription factor Sp1 (Homo sapiens), sequence (P08047 whole entry, looked up): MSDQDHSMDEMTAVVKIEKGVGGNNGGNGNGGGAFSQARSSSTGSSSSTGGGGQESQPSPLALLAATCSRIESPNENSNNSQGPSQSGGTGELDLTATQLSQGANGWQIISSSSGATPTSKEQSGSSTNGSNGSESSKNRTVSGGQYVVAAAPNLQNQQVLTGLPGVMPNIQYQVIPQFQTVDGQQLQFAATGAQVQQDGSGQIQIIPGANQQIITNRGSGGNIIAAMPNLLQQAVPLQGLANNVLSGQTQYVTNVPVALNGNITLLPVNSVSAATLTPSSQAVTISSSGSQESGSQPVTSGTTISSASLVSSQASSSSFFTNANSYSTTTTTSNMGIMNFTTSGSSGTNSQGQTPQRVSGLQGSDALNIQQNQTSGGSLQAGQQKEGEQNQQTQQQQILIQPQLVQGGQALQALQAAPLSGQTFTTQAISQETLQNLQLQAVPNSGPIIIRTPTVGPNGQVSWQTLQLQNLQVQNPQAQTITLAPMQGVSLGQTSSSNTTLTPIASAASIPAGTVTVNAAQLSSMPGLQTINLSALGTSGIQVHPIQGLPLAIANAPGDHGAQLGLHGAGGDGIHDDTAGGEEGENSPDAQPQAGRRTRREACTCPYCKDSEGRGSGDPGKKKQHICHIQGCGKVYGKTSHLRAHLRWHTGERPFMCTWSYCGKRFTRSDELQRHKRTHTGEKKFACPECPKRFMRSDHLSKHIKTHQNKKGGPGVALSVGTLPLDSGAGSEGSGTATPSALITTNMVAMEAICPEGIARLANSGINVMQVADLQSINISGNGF
In short: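 Read-out is reporter transcript level, measured by RT-PCR and fluorescent capillary electrophoresis after 24 h chemical treatment. System: transiently transfected HepG2 cells reporting endogenous transcription factor activity; gain or loss fitted against DMSO baseline.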

[20] = ATG_SREBP_CIS: Attagene CIS-FACTORIAL HepG2 Assay for human Sterol Regulatory Element Binding (SREBP) (AID 2282962); settings: HepG2 Attagene cis-factorial SREBP reporter, mRNA; actives raise or lower the signal
In short: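 mRNA induction of transfected cis-promoter reporters in HepG2 cells, 24 h post-dose. Detection: RT-PCR with 6-FAM-labelled products, HpaI digest, capillary electrophoresis. DMSO served as negative control and baseline.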

With C=CCOC(=O)C(=C)C the outcome [1] was “inactive”, the outcome [2] was “inactive” and the outcome [3] was “inactive”. The outcome [4] was “inactive”, the outcome [5] was “inactive” and the outcome [6] was “inactive”. The outcome [7] was “inactive”, the outcome [8] was “inactive” and the outcome [9] was “inactive”. For the same compound, the outcome [10] was “inactive”, the outcome [11] was “inactive” and the outcome [12] was “inactive”. The outcome [13] was “inactive”, the outcome [14] was “inactive” and the outcome [15] was “inactive”. For the same compound, the outcome [16] was “inactive”, the outcome [17] was “inactive” and the outcome [18] was “inactive”. For the same compound, the outcome [19] was “inactive” and the outcome [20] was “inactive”.

With CC(C)CC(=O)O the outcome [1] was “inactive”, the outcome [2] was “inactive” and the outcome [3] was “inactive”. The outcome [4] was “inactive”, the outcome [5] was “inactive” and the outcome [6] was “inactive”. For the same compound, the outcome [7] was “inactive”, the outcome [8] was “inactive” and the outcome [9] was “inactive”. For the same compound, the outcome [10] was “inactive”, the outcome [11] was “inactive” and the outcome [12] was “inactive”. For the same compound, the outcome [13] was “inactive”, the outcome [14] was “inactive” and the outcome [15] was “inactive”. The outcome [16] was “inactive”, the outcome [17] was “inactive” and the outcome [18] was “inactive”. The outcome [19] was “inactive” and the outcome [20] was “inactive”.

In the case of CC(C)(C)NC(=O)[C@@H]1CN(Cc2cccnc2)CCN1C[C@@H](O)C[C@@H](Cc1ccccc1)C(=O)N[C@H]1c2ccccc2C[C@H]1O, the outcome [1] is reported as “inactive”, the outcome [2] is reported as “inactive” and the outcome [3] is reported as “inactive”. The outcome [4] was “inactive”, the outcome [5] was “inactive” and the outcome [6] was “inactive”. For the same compound, the outcome [7] was “inactive”, the outcome [8] was “inactive” and the outcome [9] was “inactive”. The outcome [10] was “inactive”, the outcome [11] was “inactive” and the outcome [12] was “inactive”. For the same compound, the outcome [13] was “inactive”, the outcome [14] was “inactive” and the outcome [15] was “inactive”. For the same compound, the outcome [16] was “inactive”, the AC50 [17] was 19.6 µM (active) and the outcome [18] was “inactive”. For the same compound, the outcome [19] was “inactive” and the outcome [20] was “inactive”.

In the case of CCCN[C@H]1CCc2nc(N)sc2C1, the outcome [1] is reported as “inactive”, the outcome [2] is reported as “inactive” and the outcome [3] is reported as “inactive”. The outcome [4] was “inactive”, the outcome [5] was “inactive” and the outcome [6] was “inactive”. The outcome [7] was “inactive”, the outcome [8] was “inactive” and the outcome [9] was “inactive”. The outcome [10] was “inactive”, the outcome [11] was “inactive” and the outcome [12] was “inactive”. The outcome [13] was “inactive”, the outcome [14] was “inactive” and the outcome [15] was “inactive”. The outcome [16] was “inactive”, the outcome [17] was “inactive” and the outcome [18] was “inactive”. The outcome [19] was “inactive” and the outcome [20] was “inactive”.

In the case of O=C(c1ccccc1)c1ccccc1O, the outcome [1] is reported as “inactive”, the outcome [2] is reported as “inactive” and the outcome [3] is reported as “inactive”. For the same compound, the outcome [4] was “inactive”, the outcome [5] was “inactive” and the outcome [6] was “inactive”. For the same compound, the outcome [7] was “inactive”, the outcome [8] was “inactive” and the outcome [9] was “inactive”. For the same compound, the outcome [10] was “inactive”, the outcome [11] was “inactive” and the outcome [12] was “inactive”. For the same compound, the AC50 [13] was 161 µM (active), the outcome [14] was “inactive” and the outcome [15] was “inactive”. The outcome [16] was “inactive”, the AC50 [17] was 26.7 µM (active) and the outcome [18] was “inactive”. The outcome [19] was “inactive” and the outcome [20] was “inactive”.

For CCCCCCCC#N, the outcome [1] was “inactive”, the outcome [2] was “inactive” and the outcome [3] was “inactive”. The outcome [4] was “inactive”, the outcome [5] was “inactive” and the outcome [6] was “inactive”. For the same compound, the outcome [7] was “inactive”, the outcome [8] was “inactive” and the outcome [9] was “inactive”. For the same compound, the outcome [10] was “inactive”, the outcome [11] was “inactive” and the outcome [12] was “inactive”. For the same compound, the outcome [13] was “inactive”, the outcome [14] was “inactive” and the outcome [15] was “inactive”. For the same compound, the outcome [16] was “inactive”, the outcome [17] was “inactive” and the outcome [18] was “inactive”. The outcome [19] was “inactive” and the outcome [20] was “inactive”.

For CCCCCCC1CCC(=O)O1 (stereo not given), the outcome [1] was “inactive”, the outcome [2] was “inactive” and the outcome [3] was “inactive”. The outcome [4] was “inactive”, the outcome [5] was “inactive” and the outcome [6] was “inactive”. For the same compound, the outcome [7] was “inactive”, the outcome [8] was “inactive” and the outcome [9] was “inactive”. The outcome [10] was “inactive”, the outcome [11] was “inactive” and the outcome [12] was “inactive”. The outcome [13] was “inactive”, the outcome [14] was “inactive” and the outcome [15] was “inactive”. For the same compound, the outcome [16] was “inactive”, the outcome [17] was “inactive” and the outcome [18] was “inactive”. The outcome [19] was “inactive” and the outcome [20] was “inactive”.
